The values that follow come from paper PMC5540273 (PLoS ONE, 2017).

Each structure is given as a SMILES string.

Some test systems named below: MARK4; MAST1; MELK; MERTK.
Holding throughout (settings): concentration: 1 μM, replicates: in singlicate; n = 1
The subject of a further assay is T1, MEK1.
T1 construct: gene MAP2K1

The test system of a further assay is T2, MEK2.
T2 construct: gene MAP2K2

The next assay deals with T3, MEK3.
T3 construct: gene MAP2K3

The test system of a further assay is T4, MEK4.
T4 construct: gene MAP2K4

Another assay deals with T5, MEK5.
T5 construct: gene MAP2K5

For the next assay, the system named is T6, MEK6.
T6 construct: gene MAP2K6
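Also: KINOMEscan kinase panel screen.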

Consider `CCCNC(=O)Nc1ccc(Oc2ncnc3ccn(C)c23)cc1`, for which the “%Inh” value came out at 9% in the assay on MARK4; 0% in the assay with MAST1; 0% in the assay on MEK1; 0% in the assay with MEK2; 0% in the assay with MEK3; 10% in the assay on MEK4. Moreover, the “%Inh” value with MEK5 is recorded as 61%; in the assay on MEK6 it was 14%; with MELK, 7%; with MERTK, 13%.
In the case of `Cc1cc(Nc2nc(-c3cccc(C)n3)nc3ccccc23)ccn1` [GW872411], the “%Inh” value with MARK4 is given as 27%; with MAST1, 0%; in the assay on MEK1 it was 2%; in the assay on MEK2, 9%; in the assay on MEK3, 12%; in the assay with MEK4, 0%. The “%Inh” value is reported as 4% in the assay with MEK5, 0% in the assay with MEK6, 0% in the assay with MELK and 25% with MERTK.
With `Cc1nnc(-c2ccc3ncn(-c4ccc(S(C)=O)cc4)c3c2)o1` (stereo not shown), the “%Inh” value was found to be 0% in the assay with MARK4; 0% in the assay with MAST1; 2% in the assay on MEK1; 22% in the assay on MEK2; 15% in the assay with MEK3; 8% in the assay on MEK4. The “%Inh” value with MEK5 came out at 0%; with MEK6, 13%; in the assay with MELK it was 13%; with MERTK, 1%.
Regarding `O=C(Nc1n[nH]c2nc(-c3ccccc3)c(Br)cc12)C1CC1` [SB-708998], the “%Inh” value in the assay on MARK4 was 0%; with MAST1, 0%; with MEK1, 0%; in the assay with MEK2, 0%; with MEK3, 0%; with MEK4, 21%. Also, the “%Inh” value in the assay on MEK5 stood at 42%; in the assay with MEK6, 0%; in the assay on MELK, 6%; with MERTK, 27%.
